In PMC7862700, “An all-to-all approach to the identification of sequence-specific readers for epigenetic DNA modifications on cytosine” one finds binding signal data, which are given here for one sequence.

What all share (assay): DAPPL (digital affinity profiling via proximity ligation, sequencing); 10 mM Tris-HCl pH 7.5, 50 mM NaCl, 1 mM DTT, 4% glycerol, room temperature, 30 min; GST-TFs on glutathione beads, 16-mer random dsDNA library, 0.1% formaldehyde crosslink after washing; high values mean tight binding
The target in one assay is T1, FEV (Homo sapiens, UniProt Q99581 1-238).
T1 sequence: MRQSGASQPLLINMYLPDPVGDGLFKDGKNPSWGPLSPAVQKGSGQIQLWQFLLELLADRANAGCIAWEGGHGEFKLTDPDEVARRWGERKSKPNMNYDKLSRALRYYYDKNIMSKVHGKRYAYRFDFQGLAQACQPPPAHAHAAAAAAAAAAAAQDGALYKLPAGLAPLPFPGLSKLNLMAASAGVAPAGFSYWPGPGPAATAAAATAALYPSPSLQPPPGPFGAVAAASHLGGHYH
The conditions noted are these: protein: recombinant; tags: N-terminal GST; dsDNA, one strand shown. Summed up: (§1)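 In yeast, human transcription factors were expressed with a GST fusion, then pulled down on glutathione beads and given DNA barcodes. Pooled with a tag-only sample, they were exposed to 200 nmole of a 16-mer random double-stranded DNA library (Tris/NaCl/DTT/glycerol buffer, room temperature, 30 min), washed, crosslinked with 0.1% formaldehyde, proximity-ligated using BsaI/T4 ligase for 1 h at 37 °C, PCR-amplified and read on an Illumina NextSeq500. Each hexamer's frequency of reads for a factor, divided by the matching frequency for the tag-only sample, gives the binding signal.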

The target in a further assay is ETV5 (Homo sapiens, UniProt P41161 1-510). The conditions noted are these: protein: recombinant; tags: N-terminal GST; dsDNA, one strand shown. The essentials: as §1
Sequence of ETV5 (P41161 whole entry): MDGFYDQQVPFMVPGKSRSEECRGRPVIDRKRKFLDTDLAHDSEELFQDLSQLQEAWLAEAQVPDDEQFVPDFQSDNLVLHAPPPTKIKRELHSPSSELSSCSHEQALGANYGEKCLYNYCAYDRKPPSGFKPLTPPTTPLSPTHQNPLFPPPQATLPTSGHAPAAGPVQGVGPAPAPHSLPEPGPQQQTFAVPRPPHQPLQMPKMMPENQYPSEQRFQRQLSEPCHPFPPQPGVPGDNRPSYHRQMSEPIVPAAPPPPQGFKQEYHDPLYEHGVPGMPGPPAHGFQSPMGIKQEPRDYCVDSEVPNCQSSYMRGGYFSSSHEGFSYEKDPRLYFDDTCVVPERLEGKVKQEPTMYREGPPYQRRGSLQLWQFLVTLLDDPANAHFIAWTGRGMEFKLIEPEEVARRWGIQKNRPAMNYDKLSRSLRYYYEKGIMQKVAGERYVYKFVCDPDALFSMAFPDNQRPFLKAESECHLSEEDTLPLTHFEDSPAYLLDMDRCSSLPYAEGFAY
The next assay deals with HSF1 (Homo sapiens, UniProt Q00613 1-529). The following applies: protein: recombinant; tags: N-terminal GST; chain copies: 3; dsDNA, one strand shown. Summed up: as §1
Sequence of HSF1 (Q00613 whole entry): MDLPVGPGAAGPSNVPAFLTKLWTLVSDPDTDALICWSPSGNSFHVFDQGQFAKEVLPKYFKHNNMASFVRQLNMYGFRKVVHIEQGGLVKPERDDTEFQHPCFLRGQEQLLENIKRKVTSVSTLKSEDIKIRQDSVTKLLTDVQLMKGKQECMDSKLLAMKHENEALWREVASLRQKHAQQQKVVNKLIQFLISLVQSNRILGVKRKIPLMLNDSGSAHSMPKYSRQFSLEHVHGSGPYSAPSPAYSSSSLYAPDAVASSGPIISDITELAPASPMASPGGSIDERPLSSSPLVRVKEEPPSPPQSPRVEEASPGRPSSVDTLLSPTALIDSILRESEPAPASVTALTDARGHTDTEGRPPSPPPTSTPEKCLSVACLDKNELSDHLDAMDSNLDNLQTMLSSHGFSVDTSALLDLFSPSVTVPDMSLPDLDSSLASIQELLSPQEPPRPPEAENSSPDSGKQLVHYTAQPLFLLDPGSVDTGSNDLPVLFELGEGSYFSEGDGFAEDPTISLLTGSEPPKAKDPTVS
For another assay, the target named is T2, SPIC (Homo sapiens, UniProt Q8N5J4 1-248).
T2 sequence: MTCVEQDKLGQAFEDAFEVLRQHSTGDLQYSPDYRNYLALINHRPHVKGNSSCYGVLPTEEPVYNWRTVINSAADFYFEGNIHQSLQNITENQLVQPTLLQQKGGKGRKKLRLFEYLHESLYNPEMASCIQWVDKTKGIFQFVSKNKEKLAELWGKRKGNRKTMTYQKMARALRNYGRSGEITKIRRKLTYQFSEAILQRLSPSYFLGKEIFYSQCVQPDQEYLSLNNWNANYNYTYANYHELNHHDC
The following applies: protein: recombinant; tags: N-terminal GST; dsDNA, one strand shown. The essentials: as §1

The next assay addresses ELF4 (Homo sapiens, UniProt Q99607 1-663). The following applies: protein: recombinant; tags: N-terminal GST; dsDNA, one strand shown. The essentials:
as §1

Another assay has as its target T3, ELK4 (Homo sapiens, UniProt P28324-2 1-405).
T3 sequence: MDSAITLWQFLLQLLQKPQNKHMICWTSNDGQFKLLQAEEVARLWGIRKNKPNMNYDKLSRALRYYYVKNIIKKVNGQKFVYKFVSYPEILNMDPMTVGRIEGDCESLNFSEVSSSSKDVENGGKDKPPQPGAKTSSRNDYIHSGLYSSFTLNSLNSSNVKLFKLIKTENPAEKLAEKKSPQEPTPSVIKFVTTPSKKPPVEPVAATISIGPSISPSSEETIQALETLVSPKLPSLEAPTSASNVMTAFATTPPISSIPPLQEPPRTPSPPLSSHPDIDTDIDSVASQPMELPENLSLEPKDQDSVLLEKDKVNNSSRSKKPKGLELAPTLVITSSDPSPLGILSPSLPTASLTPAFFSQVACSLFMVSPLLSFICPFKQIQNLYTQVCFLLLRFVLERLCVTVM
The conditions noted are these: protein: recombinant; tags: N-terminal GST; dsDNA, one strand shown. Summed up:
as §1

In a further assay the target is T4, ETV2 (Homo sapiens, UniProt O00321 1-342).
T4 sequence: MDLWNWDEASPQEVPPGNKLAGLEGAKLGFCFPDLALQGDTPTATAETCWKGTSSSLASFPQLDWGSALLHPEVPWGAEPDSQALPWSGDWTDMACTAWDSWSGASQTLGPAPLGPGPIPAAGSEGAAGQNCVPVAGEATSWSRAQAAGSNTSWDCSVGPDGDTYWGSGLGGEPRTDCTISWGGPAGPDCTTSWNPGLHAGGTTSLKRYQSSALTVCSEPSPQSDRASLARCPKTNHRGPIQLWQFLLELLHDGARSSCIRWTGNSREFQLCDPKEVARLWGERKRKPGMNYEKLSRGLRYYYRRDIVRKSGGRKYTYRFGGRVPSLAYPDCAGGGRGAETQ
The following applies: protein: recombinant; tags: N-terminal GST; dsDNA, one strand shown. The essentials:
as §1

Another assay concerns the target T5, ELF3 (Homo sapiens, UniProt P78545 1-371).
T5 sequence: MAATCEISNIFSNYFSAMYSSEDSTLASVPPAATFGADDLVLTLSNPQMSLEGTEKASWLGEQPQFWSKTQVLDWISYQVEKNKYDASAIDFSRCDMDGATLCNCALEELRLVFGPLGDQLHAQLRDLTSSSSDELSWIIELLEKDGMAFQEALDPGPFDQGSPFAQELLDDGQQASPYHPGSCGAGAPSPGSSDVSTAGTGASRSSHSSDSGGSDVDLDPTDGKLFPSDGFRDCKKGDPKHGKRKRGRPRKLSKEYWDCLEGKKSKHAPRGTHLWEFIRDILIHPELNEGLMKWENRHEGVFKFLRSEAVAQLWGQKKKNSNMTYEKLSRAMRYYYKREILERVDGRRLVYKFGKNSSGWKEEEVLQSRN
The following applies: protein: recombinant; tags: N-terminal GST; dsDNA, one strand shown. The essentials:
as §1

The target in another assay is CRX (Homo sapiens, UniProt O43186 1-299). The conditions noted are these: protein: recombinant; tags: N-terminal GST; dsDNA, one strand shown. Summed up: as §1
Sequence of CRX (O43186 whole entry): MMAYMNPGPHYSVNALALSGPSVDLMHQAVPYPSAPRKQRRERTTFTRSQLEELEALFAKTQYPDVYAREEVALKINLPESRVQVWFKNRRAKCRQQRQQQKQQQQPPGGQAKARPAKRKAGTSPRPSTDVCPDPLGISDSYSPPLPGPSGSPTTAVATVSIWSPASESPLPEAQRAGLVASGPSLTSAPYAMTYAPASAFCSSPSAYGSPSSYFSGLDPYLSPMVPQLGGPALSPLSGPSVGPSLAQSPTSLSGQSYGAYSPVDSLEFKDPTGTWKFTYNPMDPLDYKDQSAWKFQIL
The next assay addresses ETV1 (Homo sapiens, UniProt P50549 1-477). The following applies: protein: recombinant; tags: N-terminal GST; dsDNA, one strand shown. Summed up:
as §1

The next assay addresses T6, ERF (Homo sapiens, UniProt P50548 1-548).
T6 sequence: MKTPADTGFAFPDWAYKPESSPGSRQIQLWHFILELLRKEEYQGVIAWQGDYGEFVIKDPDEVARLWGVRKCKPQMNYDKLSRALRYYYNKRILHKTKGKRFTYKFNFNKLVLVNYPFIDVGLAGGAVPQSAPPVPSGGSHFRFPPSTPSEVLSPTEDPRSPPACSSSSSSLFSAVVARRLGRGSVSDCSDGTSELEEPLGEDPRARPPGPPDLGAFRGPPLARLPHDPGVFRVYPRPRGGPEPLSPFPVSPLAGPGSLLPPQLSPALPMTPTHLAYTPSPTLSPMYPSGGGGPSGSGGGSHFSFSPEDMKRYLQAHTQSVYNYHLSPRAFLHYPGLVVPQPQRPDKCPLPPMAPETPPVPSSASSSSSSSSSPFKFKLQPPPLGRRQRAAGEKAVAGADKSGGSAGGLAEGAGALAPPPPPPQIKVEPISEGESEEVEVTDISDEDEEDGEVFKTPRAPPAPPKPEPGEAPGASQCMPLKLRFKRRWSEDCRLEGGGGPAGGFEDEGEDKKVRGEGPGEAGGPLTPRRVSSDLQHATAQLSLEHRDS
The conditions noted are these: protein: recombinant; tags: N-terminal GST; dsDNA, one strand shown. Summed up:
as §1

The next assay has as its target T7, ETV3L (Homo sapiens, UniProt Q6ZN32 1-361).
T7 sequence: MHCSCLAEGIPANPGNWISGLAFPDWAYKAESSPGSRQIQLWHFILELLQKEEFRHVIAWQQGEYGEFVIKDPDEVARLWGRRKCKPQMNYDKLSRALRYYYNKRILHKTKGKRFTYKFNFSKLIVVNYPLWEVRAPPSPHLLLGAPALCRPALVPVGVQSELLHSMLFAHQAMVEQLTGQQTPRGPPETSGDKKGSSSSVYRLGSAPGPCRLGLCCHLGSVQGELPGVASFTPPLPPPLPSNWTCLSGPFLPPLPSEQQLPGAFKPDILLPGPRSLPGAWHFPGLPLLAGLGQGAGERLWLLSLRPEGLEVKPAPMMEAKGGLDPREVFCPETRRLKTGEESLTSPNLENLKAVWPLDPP
The following applies: protein: recombinant; tags: N-terminal GST; dsDNA, one strand shown. The essentials:
as §1

The next assay has as its target T8, ETS2 (Homo sapiens, UniProt P15036 1-469).
T8 sequence: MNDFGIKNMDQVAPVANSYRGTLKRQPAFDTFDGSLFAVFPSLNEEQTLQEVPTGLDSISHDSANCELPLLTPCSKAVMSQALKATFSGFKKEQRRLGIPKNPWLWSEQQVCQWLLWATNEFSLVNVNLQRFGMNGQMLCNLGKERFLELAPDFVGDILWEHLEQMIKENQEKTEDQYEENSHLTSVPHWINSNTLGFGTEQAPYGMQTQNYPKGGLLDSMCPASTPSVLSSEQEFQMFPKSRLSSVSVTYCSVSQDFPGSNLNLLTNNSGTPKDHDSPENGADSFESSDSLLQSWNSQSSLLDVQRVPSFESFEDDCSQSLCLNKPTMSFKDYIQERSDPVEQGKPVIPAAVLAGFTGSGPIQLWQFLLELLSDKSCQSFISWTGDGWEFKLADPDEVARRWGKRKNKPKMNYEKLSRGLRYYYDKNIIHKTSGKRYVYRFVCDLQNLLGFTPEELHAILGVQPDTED
The conditions noted are these: protein: recombinant; tags: N-terminal GST; dsDNA, one strand shown. Summed up:
as §1

For another assay, the target named is T9, SPDEF (Homo sapiens, UniProt O95238 1-335).
T9 sequence: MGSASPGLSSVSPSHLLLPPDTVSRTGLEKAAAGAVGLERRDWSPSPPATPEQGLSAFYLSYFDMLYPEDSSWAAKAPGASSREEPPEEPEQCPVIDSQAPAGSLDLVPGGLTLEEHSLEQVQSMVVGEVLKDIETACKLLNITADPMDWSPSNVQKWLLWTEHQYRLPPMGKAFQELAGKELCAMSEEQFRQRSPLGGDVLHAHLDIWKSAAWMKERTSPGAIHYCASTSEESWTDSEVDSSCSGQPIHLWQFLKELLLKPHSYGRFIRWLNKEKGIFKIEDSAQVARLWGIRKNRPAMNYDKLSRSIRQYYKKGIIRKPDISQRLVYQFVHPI
The conditions noted are these: protein: recombinant; tags: N-terminal GST; dsDNA, one strand shown. Summed up: as §1

In the next assay the target is T10, ETV7 (Homo sapiens, UniProt Q9Y603 1-341).
T10 sequence: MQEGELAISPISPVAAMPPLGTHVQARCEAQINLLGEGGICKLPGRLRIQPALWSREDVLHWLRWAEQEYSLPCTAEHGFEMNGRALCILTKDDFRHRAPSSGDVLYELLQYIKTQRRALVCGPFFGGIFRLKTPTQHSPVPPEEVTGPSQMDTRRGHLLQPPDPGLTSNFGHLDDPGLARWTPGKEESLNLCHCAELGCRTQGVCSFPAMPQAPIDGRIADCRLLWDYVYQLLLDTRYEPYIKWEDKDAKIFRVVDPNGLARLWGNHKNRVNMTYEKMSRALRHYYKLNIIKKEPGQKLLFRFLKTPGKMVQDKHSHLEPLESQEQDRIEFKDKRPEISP
The conditions noted are these: protein: recombinant; tags: N-terminal GST; dsDNA, one strand shown. Summed up: as §1

The next assay has as its target T11, ELF5 (Homo sapiens, UniProt Q9UKW6-2 1-255).
T11 sequence: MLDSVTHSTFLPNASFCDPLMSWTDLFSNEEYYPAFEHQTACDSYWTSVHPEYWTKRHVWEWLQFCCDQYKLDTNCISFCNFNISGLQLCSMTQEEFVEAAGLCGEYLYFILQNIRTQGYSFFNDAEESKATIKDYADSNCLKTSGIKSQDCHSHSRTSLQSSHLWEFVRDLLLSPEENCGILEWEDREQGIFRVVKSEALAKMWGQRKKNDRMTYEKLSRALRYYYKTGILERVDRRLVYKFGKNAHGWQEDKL
The conditions noted are these: protein: recombinant; tags: N-terminal GST; dsDNA, one strand shown. The essentials: as §1

The target of another assay is T12, ETV3 (Homo sapiens, UniProt P41162-2 1-143).
T12 sequence: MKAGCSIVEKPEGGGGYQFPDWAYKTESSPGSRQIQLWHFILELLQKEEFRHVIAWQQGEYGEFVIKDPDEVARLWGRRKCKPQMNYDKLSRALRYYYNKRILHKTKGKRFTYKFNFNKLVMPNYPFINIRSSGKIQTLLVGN
The following applies: protein: recombinant; tags: N-terminal GST; dsDNA, one strand shown. Summed up: as §1

A further assay concerns the target ETV6 (Homo sapiens, UniProt P41212 1-452). The following applies: protein: recombinant; tags: N-terminal GST; dsDNA, one strand shown. The essentials:
as §1

Sequence of ELF4 (Q99607 whole entry): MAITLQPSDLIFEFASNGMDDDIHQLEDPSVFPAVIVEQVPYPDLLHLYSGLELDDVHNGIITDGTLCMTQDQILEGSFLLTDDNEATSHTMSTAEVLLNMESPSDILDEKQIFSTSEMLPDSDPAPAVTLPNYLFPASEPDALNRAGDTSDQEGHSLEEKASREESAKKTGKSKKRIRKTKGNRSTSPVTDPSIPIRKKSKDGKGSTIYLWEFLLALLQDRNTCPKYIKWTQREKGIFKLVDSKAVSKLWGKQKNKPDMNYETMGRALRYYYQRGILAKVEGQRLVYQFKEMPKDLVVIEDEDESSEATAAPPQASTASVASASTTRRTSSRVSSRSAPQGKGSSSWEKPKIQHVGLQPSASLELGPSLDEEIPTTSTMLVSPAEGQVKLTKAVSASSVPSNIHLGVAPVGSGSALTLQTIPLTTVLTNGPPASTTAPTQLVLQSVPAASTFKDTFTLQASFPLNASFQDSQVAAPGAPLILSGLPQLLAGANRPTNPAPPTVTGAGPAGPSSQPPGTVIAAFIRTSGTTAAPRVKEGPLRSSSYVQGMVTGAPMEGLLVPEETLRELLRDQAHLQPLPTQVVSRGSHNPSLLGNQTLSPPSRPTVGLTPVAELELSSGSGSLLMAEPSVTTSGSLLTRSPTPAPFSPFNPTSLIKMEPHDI
Sequence of ETV1 (P50549 whole entry): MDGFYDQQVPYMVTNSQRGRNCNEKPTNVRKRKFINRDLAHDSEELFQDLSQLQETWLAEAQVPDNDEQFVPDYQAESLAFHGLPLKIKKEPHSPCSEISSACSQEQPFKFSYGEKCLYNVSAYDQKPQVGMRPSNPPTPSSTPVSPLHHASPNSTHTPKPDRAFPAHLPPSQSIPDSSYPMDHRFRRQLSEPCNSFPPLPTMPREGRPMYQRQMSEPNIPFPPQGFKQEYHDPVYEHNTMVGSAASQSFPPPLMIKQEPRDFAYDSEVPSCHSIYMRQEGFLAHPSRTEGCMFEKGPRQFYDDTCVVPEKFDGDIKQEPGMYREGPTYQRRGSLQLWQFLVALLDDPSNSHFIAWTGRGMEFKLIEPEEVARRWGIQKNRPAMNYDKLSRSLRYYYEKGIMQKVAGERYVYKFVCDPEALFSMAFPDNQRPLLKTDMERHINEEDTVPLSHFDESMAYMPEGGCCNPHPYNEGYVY
Sequence of ETV6 (P41212 whole entry): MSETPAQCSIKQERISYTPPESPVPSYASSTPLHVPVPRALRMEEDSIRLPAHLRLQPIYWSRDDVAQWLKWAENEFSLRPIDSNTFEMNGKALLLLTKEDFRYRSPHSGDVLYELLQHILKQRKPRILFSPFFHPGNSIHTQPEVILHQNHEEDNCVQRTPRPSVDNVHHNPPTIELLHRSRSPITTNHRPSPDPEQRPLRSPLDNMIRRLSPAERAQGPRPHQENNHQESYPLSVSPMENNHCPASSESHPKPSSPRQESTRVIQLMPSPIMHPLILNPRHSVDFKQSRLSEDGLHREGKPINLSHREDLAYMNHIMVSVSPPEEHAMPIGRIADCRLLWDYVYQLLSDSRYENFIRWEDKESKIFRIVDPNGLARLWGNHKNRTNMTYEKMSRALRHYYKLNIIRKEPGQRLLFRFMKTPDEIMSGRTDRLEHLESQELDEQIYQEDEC

For the sequence ATGAGC, the binding signal in the assay with FEV is 1.24 fold enrichment (6-mer frequency, TF over GST control); in the assay with ETV5 it was 1.23 fold enrichment (6-mer frequency, TF over GST control); in the assay with HSF1 it was 1.13 fold enrichment (6-mer frequency, TF over GST control); in the assay with SPIC it was 1.29 fold enrichment (6-mer frequency, TF over GST control); in the assay with ELF4, 1.29 fold enrichment (6-mer frequency, TF over GST control); in the assay with ELK4 it was 1.26 fold enrichment (6-mer frequency, TF over GST control). For the same sequence, the binding signal was 1.3 fold enrichment (6-mer frequency, TF over GST control) in the assay with ETV2; 1.35 fold enrichment (6-mer frequency, TF over GST control) in the assay with ELF3; 1.31 fold enrichment (6-mer frequency, TF over GST control) with CRX; 1.14 fold enrichment (6-mer frequency, TF over GST control) with ETV1; 1.29 fold enrichment (6-mer frequency, TF over GST control) with ERF; 1.14 fold enrichment (6-mer frequency, TF over GST control) in the assay with ETV3L. In addition, the binding signal was 1.26 fold enrichment (6-mer frequency, TF over GST control) with ETS2; 1.12 fold enrichment (6-mer frequency, TF over GST control) in the assay with SPDEF; 1.15 fold enrichment (6-mer frequency, TF over GST control) with ETV7; 1.12 fold enrichment (6-mer frequency, TF over GST control) with ELF5; 1.34 fold enrichment (6-mer frequency, TF over GST control) with ETV3; 1.24 fold enrichment (6-mer frequency, TF over GST control) in the assay with ETV6.
